H9c2 protect = modulators protecting cardiomyocytes from myocardial damage; H9c2 cardiomyocytes, H2O2 injury protection, ATPLite, 2 h; protection from H2O2 cell death, % at 20 µM; 0.63% of 360,000 active; AID 588492;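 active = compounds giving at least 50% protection of heart cells from peroxide-induced death in the single-dose screen, raw or plate-pattern-corrected value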;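 note: 0% = DMSO wells with peroxide and 100% = DMSO wells without peroxide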
Mot1-301 SUMO = SUMOylation pathway inhibition by Mot1-301 growth rescue | AID 2716 | 1% of 320,000 active | growth rescue, % at 18.8 µM | S. cerevisiae Mot1-301 growth rescue, ATP luminescence, 38.5C; percent above DMSO median, 100 means doubled;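 active = every valid replicate shows activation above 250% relative to neutral control wells; inactive = the rest, any valid replicate at or below 250%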;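 note: OY570 slx delta 5 strain wells were the positive control but not used for scaling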
FAS-TE inh = inhibitors of human fatty acid synthase thioesterase domain | P49327 | recombinant FAS-TE, OMFH fluorogenic substrate, fluorescence endpoint | inhibition, % at 15 µM | 0.67% of 360,000 active | AID 602261;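 active = compounds whose normalised, plate-corrected inhibition of enzyme fluorescence in the single-dose primary screen is 50% or more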;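 note: 0% = DMSO with enzyme and 100% = substrate without enzyme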
aDG glyco up = alpha-DG glycosylation activation | Pro5-aDG cells, alpha-DG glycosylation AlphaScreen (IIH6); 0% Pro5, 100% B10-LARGE cell signal | activation, % at 10 µM | 0.22% of 360,000 active;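 active = activation of at least 8% versus controls, or a plate z-score of at least 8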;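 note: Pro5 are CHO cells carrying HIG-tagged alpha-DG that lacks glycosylation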
MPTP inh = permeability transition pore inhibition | isolated mouse mitochondria, Ca2+ swelling absorbance, 30 min | inhibition, % at 10 µM | 1.4% of 360,000 active | AID 602449;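 active = inhibition of 50% or more, scaled per plate between neutral and stimulator controls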;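 note: 0% = DMSO wells given calcium and 100% = 1 mM EGTA wells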
Yeast superoxide = lowers age-related superoxide in aged yeast cells | S. cerevisiae aged cells, superoxide DHE fluorescence; active compounds read low | 0.18% of 330,000 active | AID 2690 | superoxide response (% of plate mean), % at 10 µM;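 active = superoxide response under a set limit, about three screen SD below normal, cut at about 65% in these data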;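 note: yeast aged for seven days with compound at 30 °C before DHE staining; 100% = average MFI of all compound-treated wells on the plate with controls excluded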
Rh123 counter = Rhodamine 123 counter-screen of mitochondrial pore hits; inhibition, % at 10 µM; 78% of 5,000 active; AID 624504; isolated mitochondria, membrane potential, Rhodamine 123 fluorescence; shares compounds with MPTP inh; in the data active = inhibition above about 22%;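 note: 0% = DMSO vehicle and 100% = positive control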
MPTP swell DR = MPTP inhibition, dose response swelling confirmation; shares compounds with MPTP inh; isolated mitochondria swelling, absorbance; IC50, µM; 58% of 780 active; AID 651561; in the data active = IC50 below about 20 µM
MPTP counter DR = MPTP inhibitor counter-screen activity, dose response; shares compounds with MPTP inh; AID 651564; isolated mitochondria counterscreen, fluorescence read-out; IC50, µM; 49% of 780 active; in the data active = IC50 below about 80 µM
An asterisk follows results filed as active. Only some compounds are listed: those with a hit (about 3.8% of all), similar ones and a draw of the others.

Screening CC(C)(C)NC(=O)c1cccc(NC(=O)c2ccco2)c1 returned H9c2 protect -5, Mot1-301 SUMO 30, FAS-TE inh -7, aDG glyco up 0, MPTP inh -3 and Yeast superoxide 96.
CN1CCN(CC(=O)N2c3ccccc3C(C)(c3ccc(Cl)cc3)CC2(C)C)CC1 (stereo not given) was read as H9c2 protect -5, Mot1-301 SUMO 1, FAS-TE inh -8, aDG glyco up 2, MPTP inh 75*, Yeast superoxide 91, Rh123 counter -3, MPTP swell DR 19* and MPTP counter DR >80.
`Nc1nonc1C(=O)NCCNCc1cc(Br)ccc1OCc1ccccc1F` gave H9c2 protect -21, Mot1-301 SUMO 964, FAS-TE inh 6, aDG glyco up 4, MPTP inh 84*, Yeast superoxide 101 and Rh123 counter 80*.
Screening O=C(Nc1ccc(Oc2cccc(C(F)(F)F)c2)nc1)c1cccs1 returned H9c2 protect -6, Mot1-301 SUMO 135, FAS-TE inh 21, aDG glyco up 0, MPTP inh 50*, Yeast superoxide 108 and Rh123 counter 57*.
`CC(C)C(=O)NC(c1ccc([N+](=O)[O-])cc1)c1c(O)ccc2ccccc12` (stereo not given) gave H9c2 protect -15, Mot1-301 SUMO -4, FAS-TE inh 17, aDG glyco up 1, MPTP inh 87*, Yeast superoxide 100 and Rh123 counter 77*.
Cc1ccc(S(=O)(=O)N2C3CCCCC3O[C@H]2CC(=O)c2cccc3ccccc23)cc1 (stereo not given in full) was read as aDG glyco up 1 and MPTP inh 0.
`CCOC(=O)COc1ccc2c(=O)c(-c3ccc(OC)c(OC)c3)c(C(=O)OCC)oc2c1` gave H9c2 protect -7, Mot1-301 SUMO -6, FAS-TE inh -7, aDG glyco up 0, MPTP inh -1 and Yeast superoxide 99.
`O=C(NCCO)c1cc2ccccc2cc1O` gave H9c2 protect 1, Mot1-301 SUMO 14, FAS-TE inh -3, aDG glyco up 0, MPTP inh -2 and Yeast superoxide 102.
For O=C(CN1C2=NCCN2c2ccccc21)C12CC3CC(CC(C3)C1)C2 the results were H9c2 protect -10, Mot1-301 SUMO -17, FAS-TE inh -33, aDG glyco up 2, MPTP inh 70*, Yeast superoxide 111, Rh123 counter -5, MPTP swell DR inactive and MPTP counter DR >80.
`CCOc1cc(CNc2cccc3[nH]c(C)nc23)ccc1OC` gave H9c2 protect 2, Mot1-301 SUMO -11, FAS-TE inh -5, aDG glyco up 0, MPTP inh 0 and Yeast superoxide 104.
`CCC(C)Sc1ccc([C@H]2N[C@@](Cc3ccccc3)(C(=O)OC)[C@H]3C(=O)N(C)C(=O)[C@@H]23)cc1` (stereo not given in full) gave H9c2 protect 9, Mot1-301 SUMO 1, FAS-TE inh 29, aDG glyco up 0, MPTP inh -1 and Yeast superoxide 109.
For C=CCc1cccc(/C=N/NC(=O)CCCNc2ccc(C)cc2)c1O the results were H9c2 protect 49, Mot1-301 SUMO 12, FAS-TE inh 24, aDG glyco up 0, MPTP inh 54*, Yeast superoxide 86 and Rh123 counter 30*.
`CC(C)(C)C(=O)Nc1cc2nn(-c3ccccc3)nc2cc1Cl` gave H9c2 protect -40, FAS-TE inh 20, aDG glyco up 0 and MPTP inh -2.
`COc1ccccc1OC(=O)Nc1ccc(Cl)cc1` gave H9c2 protect -4, Mot1-301 SUMO 6, FAS-TE inh -2, aDG glyco up 0, MPTP inh 58*, Yeast superoxide 84 and Rh123 counter 75*.
`COc1cccc(-c2cccc(NC(=O)C3CCN(CCCn4cccn4)CC3)c2)c1` gave H9c2 protect 0, FAS-TE inh -2, aDG glyco up 0 and MPTP inh -1.
Screening Cc1oc(S(=O)(=O)N2CCCCC2)cc1NC(=O)Nc1ccc(Cl)cc1 returned H9c2 protect -16, Mot1-301 SUMO -6, FAS-TE inh 3, aDG glyco up 0, MPTP inh 84*, Yeast superoxide 111 and Rh123 counter 79*.
Cn1c(CNC(=O)CNC(=O)Cc2ccc(F)cc2)cc(=O)n(C)c1=O was read as H9c2 protect 5, Mot1-301 SUMO -9, FAS-TE inh -4, aDG glyco up 0, MPTP inh -1 and Yeast superoxide 96.
For CC(=O)NC(C)c1ccc(Cl)c(Cl)c1 (stereo not given) the results were H9c2 protect 2, Mot1-301 SUMO 1, FAS-TE inh -2, aDG glyco up 0, MPTP inh -1 and Yeast superoxide 84.
For O=Cc1cc(N=Nc2ccc(S(=O)(=O)O)cc2)ccc1O the results were H9c2 protect 4, Mot1-301 SUMO 3, FAS-TE inh -2, aDG glyco up 0, MPTP inh 3 and Yeast superoxide 95.
Screening CCCS(=O)(=O)c1c(S(=O)(=O)CCC)c2c(C)cccn2c1C(N)=O returned H9c2 protect 3, Mot1-301 SUMO -6, FAS-TE inh -5, aDG glyco up 0, MPTP inh 0 and Yeast superoxide 102.
For CCN1C(=O)[C@H]2[C@@H](c3ccc(OC)cc3)N[C@]3(CCCN(Cc4ccc(F)cc4)C3=O)[C@H]2C1=O the results were H9c2 protect 1, FAS-TE inh -8, aDG glyco up 0 and MPTP inh 0.
Screening COc1cc2cc(CCCOC(=O)CCCC(=O)O)oc(=O)c2cc1OC returned H9c2 protect 4, Mot1-301 SUMO -13, FAS-TE inh -10, aDG glyco up 0, MPTP inh -1 and Yeast superoxide 91.
`O=C(/C=C/c1c(Cl)cccc1Cl)Nc1ccncc1` gave H9c2 protect -11, Mot1-301 SUMO -5, FAS-TE inh -1, aDG glyco up 1, MPTP inh 62*, Yeast superoxide 94 and Rh123 counter 57*.
Screening CN1C[C@@H]2[C@@H]3C(=O)N(C)C(=O)[C@@H]3[C@](Cc3ccccc3)(C1=O)N2C(=O)c1ccccc1 returned H9c2 protect 0, FAS-TE inh -14, aDG glyco up 0 and MPTP inh 0.
For COc1ccc(NS(=O)(=O)c2ccc(O)c(NC(=O)c3ccc(S(=O)(=O)N4CCCCCC4)cc3)c2)cc1 the results were H9c2 protect -11, Mot1-301 SUMO 0, FAS-TE inh -33, aDG glyco up 0, MPTP inh 66*, Yeast superoxide 98 and Rh123 counter 49*.

Screening results from PubChem.
